D1 antagonist: human D1 dopamine receptor antagonism. HEK293 TREx D1 cells, calcium flux, dopamine EC80; active compounds read low. activity change, negative = inhibition, % at 10 µM. actives 3.2% (n = 360,000). AID 504652; in the data active = activity change below about -30%; note: % is set by controls: 0 for no effect and ±100 for the full control effect
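Kinetic fluorescence of a calcium dye serves as the read-out. D1-expressing Hek293 Trex cells, induced overnight at 30 C, are exposed to compound for 180 s before an EC80 dopamine addition, then read 180 s further.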
D1 ag: agonists of human D1 dopamine receptor. P21728. HEK293 T-REx D1 cells, calcium flux, agonist mode. activation, % at 2 µM. actives 1% (n = 360,000). AID 504660; in the data active = activation above about 30%; note: 0% is about no effect
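Tetracycline-induced HEK293 TREx D1 cells, force-coupled to calcium signalling, were dye-loaded with a no-wash calcium kit. Compound was pin-added after a 10 s baseline. Fluorescence was read kinetically at 1 cycle/s for 180 s, with calcium rises flagged as agonism.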
DRD3 agonist: agonists of human D3 dopamine receptor; P35462; D3R DiscoveRx beta-arrestin cells, luminescence, 90 min; max activation, %; actives 0.58% (n = 410,000); in the data active = max activation above about 30%; note: 0% is about no effect
Target sequence (P35462 whole entry, looked up): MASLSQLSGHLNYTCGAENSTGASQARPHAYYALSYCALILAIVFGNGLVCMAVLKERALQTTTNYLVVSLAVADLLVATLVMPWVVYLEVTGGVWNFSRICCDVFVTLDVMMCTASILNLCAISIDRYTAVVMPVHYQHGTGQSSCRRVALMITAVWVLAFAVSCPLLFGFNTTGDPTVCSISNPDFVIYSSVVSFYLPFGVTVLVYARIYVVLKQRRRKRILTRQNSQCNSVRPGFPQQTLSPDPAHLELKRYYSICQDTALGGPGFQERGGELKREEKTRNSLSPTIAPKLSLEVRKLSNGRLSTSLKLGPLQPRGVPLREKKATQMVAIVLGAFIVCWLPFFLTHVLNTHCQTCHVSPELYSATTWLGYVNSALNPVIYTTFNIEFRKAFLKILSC
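Cells at 1500/well, incubated overnight, then treated with pinned compounds (dopamine as control) for 90 min at 37 degrees C. DiscoveRx reagent added for 30 - 60 minutes at room temperature; luminescence read.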
D3 antag: blocks the human D3 dopamine receptor | P35462 | D3R cells, DiscoveRx beta-arrestin luminescence, antagonist mode; active compounds read low | max response, negative = inhibition, % | actives 2.5% (n = 360,000); in the data active = max response below about -50%; inconclusive = no clear call, values can overlap the other calls; note: % is set by controls: 0 for no effect and ±100 for the full control effect
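Cells expressing the human receptor were seeded at 1500 cells/well, incubated overnight at 37 degrees C in 5% CO2, then exposed to library compounds with dopamine controls for 90 minutes at 37 degrees C before luminescent detection.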
D1 PAM: human D1 dopamine receptor positive modulation | P21728 | HEK293 TREx D1 cells, calcium flux, dopamine EC20 potentiation | potentiation, % at 10 µM | actives 0.036% (n = 360,000) | AID 504651; in the data active = potentiation above about 30%; note: 0% is about no effect
An asterisk follows results filed as active; ? = inconclusive; nt = not tested or not shown; ! = not confirmed by another sample. Shown are actives, neighbours in structure and some others; about 6% of the full set was active somewhere.

SMILES | D1 antagonist | D1 ag | DRD3 agonist | D3 antag | D1 PAM
CCCCCCCCCCCCCCCCn1cc[n+](C)c1 | -7 | 38* | -7 | 3 | -6
CCc1cc(SC#N)cc(C)c1NC(=O)CCl | 12 | 6 | -7 | -56* | 0
CCCCCCCCn1ccc(=N)cc1 | 15 | 1 | 11 | 13 | -4
c1ccc(CN2C3=NCCN3c3ccccc32)cc1 | 14 | 11 | 13 | 13 | 1
CC(=O)NN1C(=O)/C(=C2/Sc3ccc(Cl)cc3N2C)SC1=S | 11 | 2 | 7 | 16 | -4
CCn1c(=N)c(C(=O)NC2CCCCC2)cc2c(=O)n3cc(C)ccc3nc21 | -31* | 2 | 4 | nt | 0
CCCCNc1c(-c2ccc(-c3ccc(C(C)=O)cc3)c(OC)c2)nc2cc(C)ccn12 | nt | nt | -20 | 39 | nt
COc1ccc2oc(=O)c(-c3nc(-c4cc(OC)c(OC)c(OC)c4)no3)cc2c1 | -4 | 2 | 4 | nt | 3
CCCCOc1ccc(/C(O)=C2/C(=O)C(=O)N(CCCOC)C2c2ccncc2)cc1C (configuration not stated) | -38* | 1 | 2 | -8 | -4
Cc1cccc2cc(C#N)c(N3CCN(C)CC3)nc12 | 6 | 2 | -8 | -72* | -1
Cc1ccc(CCNC(=O)c2cn(C)c3ccc(S(=O)(=O)N4CCC(C)CC4)cc3c2=O)cc1 | 0 | -2 | -7 | nt | 5
COc1ccc(OCC(=O)Nc2ccc3c(c2)nc(CCN2CCC(C)CC2)n3C)cc1 | 2 | 2 | -5 | ? | -1
CCCCC1Cc2[nH]c(=S)[nH]c(=O)c2C(c2ccc(F)cc2)O1 (configuration not stated) | nt | nt | 1 | -17 | nt
Cc1onc(-c2ccccc2)c1C(=O)NNC(=S)NC(=O)c1ccc(Cl)cc1Cl | 58 | 308* | 5 | -21 | 16
CCOC(=O)c1c(NC(=O)/C=C/c2ccc(C)cc2)sc2c1CCCC2 | -17 | 39* | 6 | nt | -1
CC(C)/C=C/C(=O)N1CCCC(N2CCN(c3ccccc3F)CC2)C1 (configuration not stated) | -46* | 1 | -2 | -18 | -5
Cc1cc2c(s1)c1cnn(Cc3cc(OC(F)(F)F)ccc3F)c(=O)c1n2C | -14 | 3 | nt | nt | 6
O=C(COC(=O)c1ccccc1O)NCCCc1ccccc1 | -34* | 2 | -3 | -29 | -6
O=C(NCCC(=O)N1CCCCCCC1)c1ccc(Br)cc1 | 13 | -1 | -9 | -7 | -1
Cc1nnc(Nc2ccc3c(c2)OCO3)c2ccccc12 | 1 | -1 | -8 | -63* | -7
COc1ccc([N+](=O)[O-])cc1COc1ccc2c(-c3ccccc3)cc(=O)oc2c1 | -33* | 5 | -4 | -13 | -14
C=CCOc1ccc(/C=N\NC(N)=S)cc1 | -62* | 0 | -2 | 3 | -5
Cc1cc(C)c(S(=O)(=O)NCC(c2ccc(N(C)C)cc2)N2CCc3ccccc32)c(C)c1 (configuration not stated) | 14 | 0 | -21 | nt | 0
COc1ccc2cc(C(=O)N/N=C/c3sc4ccccc4c3O)ccc2c1 | -3 | 108* | 2 | ? | -8
CCN(CC)c1ccc(NC(=O)CCc2nc3cccnc3n2Cc2cccs2)c(C)c1 | -5 | -2 | 3 | nt | 1
SMILES | D1 antagonist | D1 ag | DRD3 agonist | D3 antag | D1 PAM
O=c1[nH]c2ccc(Cl)cc2c(-c2ccccc2)c1N1CCOCC1 | 14 | 2 | 2 | 0 | 6
Cc1ccc(CSc2nc3c(cc2C#N)CCC3)cc1 | -35* | 1 | 8 | 17 | -1
O=C(c1ccc(S(=O)(=O)N2CCOCC2)cc1)N1CCN(c2cccc(Cl)c2)CC1 | 0 | 19 | 10 | -69* | -2
O=C(O)c1ccc(NS(=O)(=O)c2ccc3c(c2)C2C=CCC2C(c2ccccc2F)N3)cc1 (configuration not stated) | -35* | 0 | 6 | 14 | -2
CCOC(=O)N1CCN(C(=O)CN(Cc2ccc(Cl)cc2)S(C)(=O)=O)CC1 | 7 | 0 | -2 | 6 | 9
CCOC(=O)[C@]12CCC=C1N(CCC1=CCCCC1)C(=O)[C@H](CC(=O)N1CCCC1)C2 | nt | nt | 4 | -11 | nt
COc1cc(/C(C)=N/NC(=O)c2nnn(-c3nonc3N)c2-c2cccs2)ccc1O | -3 | 6 | -1 | -10 | 1
c1ccc(CN2CCN(c3nc(NCc4ccco4)c4ccccc4n3)CC2)cc1 | nt | 9 | -13 | -82* | -4
O=C(Nc1ccc(N2CCN(C(=O)c3ccc(Cl)cc3)CC2)cc1)c1ccc2c(c1)OCCO2 | -15 | 8 | 43* | 23 | 5
O=C(CN(Cc1ccccc1)C(=O)c1csnn1)NCc1ccccc1 | -67* | 0 | -9 | -9 | -7
CCCCCC(O)C=CC1C(O)CC(O)C1CC=CCCCC(=O)O (configuration not stated) | nt | nt | 7 | 37 | nt
Cc1ccc(CNC(=O)CSc2c3c(nc4ccc(Cl)cc24)CCCC3)cc1 | 6 | -1 | 27 | nt | 0
Cc1ccc(-c2nc(CNC(=O)NC3CCCCC3)c(C)o2)cc1 | -3 | 7 | 8 | nt | -1
CCOC(=O)c1c(NC(=O)CSc2nnc(C)c(=O)[nH]2)sc2c1CCCC2 | 1 | 1 | -6 | 3 | -2
COC(=O)CCc1c(C)[nH]c(C(=O)OCc2ccccc2)c1C | 6 | 1 | -10 | -8 | -1
CC(=O)c1ccc(N2CCN(S(=O)(=O)c3ccc4ccccc4c3)CC2)cc1 | -35* | 0 | -13 | 1 | 4
COc1ccc(NC(=O)C(=O)NCCN2CCN(C(=O)c3ccc(C)cc3)CC2)cc1 | -9 | 1 | -17 | -70* | nt
CCOC(=O)CSc1nc2cc(OC)ccc2cc1C#N | 5 | 0 | -4 | 10 | -5
COc1ccc2oc(-c3ccccc3)c(C(=O)N(C)C)c2c1 | -70* | 2 | -6 | 13 | -2
O=C(CC(c1ccccc1)c1ccccc1)Nc1ncn[nH]1 | -36* | 1 | -2 | 14 | -5
Cc1c(NC(=O)Nc2ccc3c(c2)OCO3)cccc1[N+](=O)[O-] | -44* | 14 | -3 | -20 | -10

Assay outcomes as filed in PubChem.
